Results filed as inconclusive are left out.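 How the source made its calls, unless noted: active means growth inhibition above 25% in both replicates, a cutoff set 3 SD above the mean; inconclusive means above 25% in only one replicate; inactive means the rest.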
How the values were obtained:
[1] = OD615 S. cerevisiae growth inhibition, permissive medium, pilot counter-assay, permissive growth control for S. cerevisiae lifespan shortening project (AID 705); settings: OD615, 24 h, at 10 µM, stronger effect = higher value
[2] = Restrictive medium S. cerevisiae growth inhibition, OD615, pilot screen of yeast lifespan reduction project, restrictive growth control (AID 706;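 active means growth inhibition above a set limit, 3 SD over mean compound inhibition, in both replicates, cut at about 43% in these data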;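 further: modified DeaD lifespan yeast strain shifted to restrictive glucose medium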); settings: OD615, 48 h, at 10 µM, stronger effect = higher value
[3] = viability gain of MRP-1-high H69AR cells under doxorubicin, pilot screen, MRP-1 activator project, CellTiter-Glo, duplicate (AID 807;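 active means viability increase at or above a cutoff of the median across tested compounds plus 3 SD, cut at about 8.5% in these data, passing the limit was not always enough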;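 further: compound pretreatment 18-22 h then 72 h combined with doxorubicin; 0% = doxorubicin alone and 100% = vehicle without doxorubicin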); settings: H69AR viability with doxorubicin, CellTiter-Glo luminescence; at 10 µM; stronger effect = higher value
[4] = growth suppression of beta-catenin knockout HCT116, pilot screen, human colon tumor cells (AID 823;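 active means cell viability at or below a set limit in both duplicate runs, the limit being the all-compound median minus 4 SD, cut at about 23% in these data, passing the limit was not always enough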;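 further: 0% = wells killed by 20 µM Hyamine and 100% = untreated DMSO cell wells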); settings: CellTiter-Glo, 60 h, at 10 µM, stronger effect = lower value
[5] = RAM signaling pathway blockade in yeast – S. cerevisiae, Pdr1DBD-CYC8 efflux-inhibited sensitized strain, primary screen (AID 1298;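 active means RAM network inhibition above 8.4% in each of two replicates, 3 SD over the compound average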;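 further: 0% = DMSO untreated cells without growth and 100% = 10 µM 1-NA-PP1 full growth; higher means more yeast growth rescued from 5-FOA killing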); settings: S. cerevisiae cbk1-as DSE1-URA3 strain, 5-FOA growth OD615, 2 d; at 50 µM; stronger effect = higher value
[6] = growth suppression of PTEN-deleted HCT116, pilot screen, cell-based, HCT116 clonal line, CellTiter-Glo (AID 824;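 active means viability at or below 27.92% in each of two runs, the all-compound median minus 4 SD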;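 further: 0% = 20 µM Hyamine control and 100% = vehicle cell control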); settings: 60 h, at 10 µM, stronger effect = lower value

N#CC(=C1SC=CS1)c1nc(-c2ccccc2)cs1
inactive: growth inhibition [1] 5.05% | growth inhibition [2] -6.89% | viability increase [3] -3.21% | viability [4] 84.4% | RAM network inhibition [5] 9.12%

CCN1CCN(c2cc(C)c3cc(NC(=O)c4cncc(Br)c4)ccc3n2)CC1
inactive: growth inhibition [1] -4.93% | growth inhibition [2] -2.12% | viability increase [3] -6.22% | RAM network inhibition [5] -0.98%

Cc1nnc(NC(=O)CSc2nnc(Cc3cccn3C)n2-c2cccc(C)c2C)s1
inactive: growth inhibition [1] 6.78% | growth inhibition [2] 31% | viability increase [3] -0.56% | viability [4] 100% | viability [6] 87.2% | RAM network inhibition [5] -0.2%

COc1ccc(C(=O)CSc2nnc(-c3ccccc3)o2)cc1
inactive: growth inhibition [1] 4.92% | growth inhibition [2] 15.3% | viability increase [3] -0.88% | viability [4] 95.6% | viability [6] 88.8% | RAM network inhibition [5] 7.56%

Clc1cc(Br)ccc1OCCOCCN1CCOCC1
inactive: growth inhibition [1] -3.75% | growth inhibition [2] 2.38% | viability increase [3] 0.57% | viability [4] 93.5% | viability [6] 91.7% | RAM network inhibition [5] 0.08%

CC1Cn2c(nnc2-c2ccccc2O)S1 (centres undefined)
inactive: growth inhibition [1] -13.6% | growth inhibition [2] -21.9% | viability increase [3] -1.33% | viability [4] 115% | viability [6] 98.2% | RAM network inhibition [5] 5.23%

CCCCOc1ccc(S(=O)(=O)Nc2cc(OC)ccc2OC)cc1
inactive: growth inhibition [1] -1.52% | growth inhibition [2] -16.5% | viability increase [3] 0.92% | viability [4] 54.8% | viability [6] 71.3% | RAM network inhibition [5] 7.83%

CCOC(=O)C1CCN(C(C(=O)NC2CCCCC2)c2ccc(OC)cc2)CC1 (centres undefined)
inactive: growth inhibition [1] -4.53% | growth inhibition [2] -11.7% | viability increase [3] -1.91% | viability [4] 93.2% | viability [6] 88.6% | RAM network inhibition [5] 3.74%

Cc1ccc(CN2CCNC(=O)C2CC(=O)O)cc1 (centres undefined)
inactive: growth inhibition [1] 2.7% | growth inhibition [2] -8.03% | viability increase [3] -1.2% | viability [4] 97.3% | viability [6] 92.4% | RAM network inhibition [5] 0.83%

CC(C)c1ccc(OC(=O)NCCO)cc1
inactive: growth inhibition [1] 4.54% | growth inhibition [2] -4.21% | viability increase [3] 0.33% | viability [4] 98.9% | viability [6] 104% | RAM network inhibition [5] 4.79%

CS(=O)(=O)c1ccc2nc(NC(=O)Cc3ccccc3)sc2c1
inactive: growth inhibition [1] -10.9% | growth inhibition [2] -4.83% | viability increase [3] -4.98% | viability [4] 91.5% | viability [6] 96.3% | RAM network inhibition [5] 3.94%

CCOC(=O)c1c(NC(=O)c2cccs2)sc2c1CCC2
inactive: growth inhibition [1] -13.6% | growth inhibition [2] -20.4% | viability increase [3] -0.45% | viability [4] 91.7% | viability [6] 90.4% | RAM network inhibition [5] 4.33%

O=C(NCc1ccccc1Cl)C1CCN(C(=O)c2sccc2-n2cccc2)CC1
inactive: growth inhibition [1] -17.6% | growth inhibition [2] -12% | viability increase [3] -2.65% | viability [4] 99.2% | viability [6] 86.8% | RAM network inhibition [5] 8.69%

CCOC(=O)c1c(C)[nH]c(C(=O)COc2ccc3c(c2)OCO3)c1C
inactive: growth inhibition [1] 1.84% | growth inhibition [2] -1.24% | viability increase [3] -2.79% | viability [4] 91.2% | viability [6] 87.5% | RAM network inhibition [5] 5.07%

O=C(Nc1nc(-c2nc3ccccc3s2)cs1)C1COc2ccccc2O1 (centres undefined)
inactive: growth inhibition [1] 2.93% | growth inhibition [2] -0.5% | viability increase [3] -2.5% | viability [4] 96.8% | viability [6] 91.3% | RAM network inhibition [5] 2.13%

COc1ccc(-c2nc(-c3cccc(C(F)(F)F)c3)no2)cc1OC
inactive: growth inhibition [1] -2.88% | growth inhibition [2] 1.6% | viability increase [3] -0.18% | viability [4] 99% | viability [6] 93.3% | RAM network inhibition [5] 7.48%

O=C(Cn1c(=O)oc2cc(S(=O)(=O)N3CCCC3)ccc21)NC1CCCc2ccccc21 (centres undefined)
inactive: growth inhibition [1] -5.83% | growth inhibition [2] -9.71% | viability increase [3] -0.88% | viability [4] 97% | viability [6] 79.4% | RAM network inhibition [5] 10.3%

CCOc1cc(-c2nc(-c3ccc(OC)cc3)no2)cc(OCC)c1OCC
inactive: growth inhibition [1] -4.43% | growth inhibition [2] -2.33% | viability increase [3] -3.25% | viability [4] 93.9% | viability [6] 89.5% | RAM network inhibition [5] 9.91%

COc1ccccc1CCNC(=O)CSc1nc(-c2ccco2)cc(C(F)(F)F)n1
inactive: growth inhibition [1] -13.3% | growth inhibition [2] -5.15% | viability increase [3] -1.65% | viability [4] 102% | viability [6] 93.7% | RAM network inhibition [5] 6.42%

COc1ccc(-n2c(SCC(=O)N3CCCC3)nc3c([nH]c4ccccc43)c2=O)cc1
inactive: growth inhibition [1] -20.2% | growth inhibition [2] -19.5% | viability increase [3] -3.04% | viability [4] 105% | viability [6] 93.7% | RAM network inhibition [5] 1.9%

Cc1cccc(-c2nc(CS(=O)CC(=O)N3CCN(C)CC3)c(C)o2)c1 (centres undefined)
inactive: growth inhibition [1] -8.17% | growth inhibition [2] -8.82% | viability increase [3] -1.78% | viability [4] 95.9% | viability [6] 99.5% | RAM network inhibition [5] 2.3%

COc1cc(OC)c(NS(=O)(=O)c2coc(C(N)=O)c2)cc1Cl
inactive: growth inhibition [1] -4.63% | growth inhibition [2] -4.55% | viability increase [3] -3.53% | viability [4] 105% | viability [6] 95.8% | RAM network inhibition [5] 6.88%
